Results taken from PubChem BioAssay (NCI).
About 79,000 compounds went through this panel and 15% of them were active in at least one assay; those are over-represented in the sample as a whole. Rule as the data show it: active = growth inhibition above about 70%; inactive = the rest.

Legend:
[1] = NCI Yeast Anticancer Drug Screen. Data for the rad50 strain (AID 155);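 also: 0% = growth of vehicle-only cultures of the same strain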; conditions: S. cerevisiae rad50 strain growth inhibition; at 50.0 µM; hits give high values
Summary of the method: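 Growth of the mutant yeast was measured after compound exposure and referenced to vehicle-treated cultures.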

[2] = NCI Yeast Anticancer Drug Screen. Data for the mec2-1 strain (AID 157); conditions: S. cerevisiae mec2-1 strain, at 50.0 µM, hits give high values
Summary of the method: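 Growth inhibition is read against vehicle-treated controls after compound exposure of the mec2-1 yeast strain, which is defective in DNA damage repair or cell cycle control.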

[3] = NCI Yeast Anticancer Drug Screen. Data for the sgs1 mgt1 strain (AID 161);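 also: 0% = growth of cultures given vehicle only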; conditions: S. cerevisiae sgs1 mgt1 strain, at 50.0 µM, hits give high values
Summary of the method: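 Growth of a repair-deficient yeast mutant was monitored after compound treatment and expressed as inhibition relative to vehicle-treated cultures.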

[4] = NCI Yeast Anticancer Drug Screen. Data for the cln2 rad14 strain (AID 165);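 also: 0% = growth equal to vehicle treated cultures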; conditions: S. cerevisiae cln2 rad14 strain, at 50.0 µM, hits give high values
Summary of the method: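 Growth inhibition, relative to vehicle-treated controls, is the read-out. The test organism is a yeast strain with defined genetic alterations, cln2 rad14.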

[5] = NCI Yeast Anticancer Drug Screen. Data for the bub3 strain (AID 167); conditions: S. cerevisiae bub3 mutant strain, at 50.0 µM, hits give high values
Summary of the method: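 Whole-cell yeast assay. The mutant strain was incubated with compounds, and growth inhibition was determined by comparison with vehicle-treated cells.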

[6] = NCI Yeast Anticancer Drug Screen. Data for the mlh1 rad18 strain (AID 175); conditions: S. cerevisiae mlh1 rad18 strain growth inhibition; at 50.0 µM; hits give high values
Summary of the method: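 Cells of a genetically altered yeast strain, deficient in DNA damage repair, were treated with compound. Their growth was then compared with that of vehicle-treated cultures to give inhibition.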

Measured: growth inhibition

CC(=O)c1cccc(NC(=O)Nc2cccc3ccccc23)c1
inactive: [1] 0.45% | [2] 5.7% | [3] 14.9% | [4] 2.75% | [5] 15.7% | [6] 2.7%

Cc1ccccc1-c1nc(/C=C2\C(=O)C=Cc3ccccc32)c(O)o1
inactive: [1] -17.3% | [2] -4.45% | [3] -1.1% | [4] 23.6% | [5] -2.55% | [6] -1.6%

O=C1OC(=C(Cl)Cl)C2C3c4ccccc4C(c4ccccc43)C12 (stereo unspecified)
inactive: [1] 21.9% | [2] 21.6% | [3] -1.5% | [4] 8.75% | [5] 2.7% | [6] 18.2%

O=c1cc2n(c(=O)n1Cc1ccccc1)CCC2
inactive: [1] 10.9% | [2] 4.25% | [3] 1.55% | [4] 1.5% | [5] -3.9% | [6] -6%

Cc1nc2ccc(I)cc2c(=O)n1-c1ccc(N=Cc2ccc(N(C)C)cc2)cc1
inactive: [1] 4.7% | [2] 9.1% | [3] 14.3% | [4] 4.95% | [5] -2.9% | [6] 10.9%

C/C(=C\N1CCCCC1)C(=O)c1ccc(F)cc1
inactive: [1] 9.3% | [2] 13.2% | [3] -4.65% | [4] 6.25% | [5] -16.4% | [6] 24.7%

Cc1ccc(N=Nc2c(C)nc(N)nc2C)cc1
inactive: [1] 7.5% | [2] 13.9% | [3] -12.7% | [4] -2.85% | [5] 12.1% | [6] -6.55%

COc1ccc(C=Nc2ccc(Cl)cc2)cc1
inactive: [1] -11.5% | [2] -25.2% | [3] 4.45% | [4] -18.7% | [5] 2.55% | [6] 3.55%

O=C(N/N=C/c1ccc(Cl)cc1Cl)c1cccc([N+](=O)[O-])c1
inactive: [1] 0.65% | [2] -8.7% | [3] 32.5% | [4] -6.95% | [5] 2.3% | [6] 24.4%

CC(C(O)C(F)(F)F)[N+](=O)[O-] (stereo unspecified)
inactive: [1] -1.7% | [2] -4.5% | [3] 8.65% | [4] -5.2% | [5] -2.05% | [6] 17.2%

Cc1ccc(Nc2nc(C)c(C(=O)C/C(=N/NC(N)=S)C(=O)Nc3cc(Cl)cc(Cl)c3)s2)cc1
inactive: [1] -13.3% | [2] -13.1% | [3] 15.6% | [4] 22.1% | [5] -13.4% | [6] -27.8%

O=C(OCC(OC(=O)c1ccccc1)C(OC(=O)c1ccccc1)C(OC(=O)c1ccccc1)C(COC(=O)c1ccccc1)OC(=O)c1ccccc1)c1ccccc1 (stereo unspecified)
inactive: [1] 22.1% | [2] 10% | [3] 10.7% | [4] 5.55% | [5] -5.45% | [6] 7.65%

O=C(Nc1ccccc1C/C(=N/O)c1ccc2c(c1)OCO2)c1ccccc1
inactive: [1] 51.5% | [2] 0.4% | [3] 54.1% | [4] -32% | [5] 3.55% | [6] 23.4%

CC1(C)C(C#N)C1C1=C(N2CCOCC2)[C@]2(C)C(OC(=O)c3ccccc3)CC[C@@H]2C1 (stereo partly specified)
inactive: [1] -8.6% | [2] -17.2% | [3] -8.7% | [4] 7.7% | [5] 12.4% | [6] 4.15%

Cc1ccc(S(=O)(=O)NC(CC(C)C)C(=O)O)cc1 (stereo unspecified)
inactive: [1] 6.65% | [2] -10.6% | [3] -4.55% | [4] -34.2% | [5] 1.3% | [6] 0.45%

CCC(C)(C#N)OC(C)=O (stereo unspecified)
inactive: [1] -3.75% | [2] -26.6% | [3] -8.4% | [4] -6.85% | [5] 4.6% | [6] 8.45%

Brc1ccccc1N=Nc1ccccc1Br
inactive: [1] -13.6% | [2] 3.95% | [3] 0.6% | [4] -18.6% | [5] -8.5% | [6] -20.5%

COC1C2CCC1C(N=O)C2Br (stereo unspecified)
inactive: [1] -23.2% | [2] 3.75% | [3] -3.1% | [4] -44.9% | [5] 0.65% | [6] -14.7%

Cc1cccc(NC(=O)c2cccc(C(=O)Nc3cccc(C)c3C)c2)c1C
inactive: [1] -12.4% | [2] 0.6% | [3] 17.6% | [4] -15.9% | [5] 5.2% | [6] -21.9%

CC(=O)/C(=C\c1ccc(C(F)(F)F)cc1)C(=O)CCN(C)C
inactive: [1] 43.4% | [2] 0.05% | [3] 51.6% | [4] 19.6% | [5] 3.25% | [6] 25.7%

O=C(C(=O)c1cccs1)c1cccs1
inactive: [1] 3.1% | [2] 9.05% | [3] 34.4% | [4] 6.15% | [5] -17.5% | [6] 22.5%

C/C(=N/N(C)c1ccccc1)C(C)C
inactive: [1] 14.5% | [2] -6.75% | [3] 3.45% | [4] 1.6% | [5] 24.4% | [6] 10.7%

CC1=C2CC[C@@]3(C)C(=CCC3O)C2(C)CCC1=O (stereo partly specified)
inactive: [1] -1.3% | [2] 11.9% | [3] -7.5% | [4] -34% | [5] -8.9% | [6] -7.6%

CN=C(NC#N)NCCSCc1nc[nH]c1C
inactive: [1] 20.3% | [2] 16.8% | [3] -17.5% | [4] -5.2% | [5] -16.6% | [6] -29.2%

CCCCc1ccc(Nc2nc(SC)c3[nH]cnc3n2)cc1
inactive: [1] 0.85% | [2] -17.6% | [3] 28.9% | [4] 16.1% | [5] 29.7% | [6] -37.7%

O=C1CC(c2ccccc2)Oc2cc(O)cc(O)c21 (stereo unspecified)
inactive: [1] 9.1% | [2] -30.8% | [3] 9.2% | [4] 22.6% | [5] -14.4% | [6] 16.7%

CCN(c1ccccc1C(=O)O)S(=O)(=O)c1ccc(C)cc1
inactive: [1] 1.9% | [2] -1.95% | [3] 23.2% | [4] 27.6% | [5] 22% | [6] 11.9%

COc1ccc(-c2c(C#N)c(N)nc(C)c2-c2ccccc2)cc1
inactive: [1] -26.4% | [2] -10.8% | [3] -6.85% | [4] -24.6% | [5] -5.65% | [6] 16.9%

CCCC1CCN(c2ccc([N+](=O)[O-])cc2[N+](=O)[O-])CC1
inactive: [1] 1.75% | [2] -4.75% | [3] 9.65% | [4] -19.2% | [5] 38.2% | [6] -1.15%

CC(C)(C#N)OC(=O)c1cccc(C(=O)OC(C)(C)C#N)c1Sc1ccccc1
inactive: [1] 41.8% | [2] -2.6% | [3] -7.25% | [4] 7.55% | [5] -2% | [6] -1.55%

CCCCCCCOc1ccc(C2=C(c3ccccc3)C(=O)C(c3ccccc3)=C2c2ccccc2)cc1
inactive: [1] 22.4% | [2] 3.3% | [3] 8.3% | [4] 15.9% | [5] 3.95% | [6] 2.4%

CCc1ccc(NC(=O)c2ccc(C(=O)Nc3ccc(CC)cc3)cc2)cc1
inactive: [1] 3.2% | [2] 6.6% | [3] 8.4% | [4] 14.1% | [5] 13.4% | [6] 5.1%

NC(=O)c1nnc2cc(F)ccc2c1N
inactive: [1] 4.8% | [2] -3.45% | [3] 1.35% | [4] 0.4% | [5] 1.6% | [6] -1.6%

CC1c2ccccc2-c2ccccc21
inactive: [1] 10.2% | [2] -4.9% | [3] 7.25% | [4] -3.15% | [5] -1% | [6] 20.4%

O=C1c2ccccc2C(=O)c2cc(Br)ccc21
inactive: [1] -6.75% | [2] -21.6% | [3] 12.4% | [4] -110% | [5] -16.2% | [6] 0.2%

Cc1ccc(S(=O)(=O)Nc2ccc(C(=O)Cl)cc2)cc1
inactive: [1] 4.8% | [2] 25.4% | [3] 23.5% | [4] 6.9% | [5] 27.4% | [6] 11.8%

CC(=O)OC1COC(n2c(O)c(N=NC(N)=S)c3cc(Br)ccc32)C(OC(C)=O)C1OC(C)=O (stereo unspecified)
inactive: [1] 41.1% | [2] 8.2% | [3] 46.2% | [4] -34.2% | [5] 27.1% | [6] 31.1%

CCCCCOC(c1cc2c(cc1Br)OCO2)C(C)Br (stereo unspecified)
inactive: [1] 8.9% | [2] 22.1% | [3] 10.8% | [4] 19.4% | [5] 22.8% | [6] 13.5%

NC(=O)OCc1c(-c2ccccc2)nn(-c2ccccc2)c1COC(N)=O
inactive: [1] -26.2% | [2] -31% | [3] -18.5% | [4] -19.6% | [5] 1.05% | [6] -16.2%

CCCCN(C=O)CCCC
inactive: [1] 20.7% | [2] 17.3% | [3] 17.4% | [4] 9.45% | [5] 4.75% | [6] 3.7%

COc1ccc(-c2c(C(=O)O)cc(O)c3c(OC)c(OC)c(OC)cc23)cc1OC
inactive: [1] -2.8% | [2] 4% | [3] -17.6% | [4] -9.2% | [5] 2.7% | [6] 32.5%
